Measured values published in the supplement of paper PMC12067093, “Discovery and optimisation of a covalent ligand for TRIM25 and its application to targeted protein ubiquitination” (Chemical Science, 2025).
Of roughly 21,000 targets only a part is listed; those with the largest changes were picked by preference.

Compound: Cc1cc(ccc1-c1ccccc1)C(=O)N1CCCN(CC1)C(=O)CCl [compound 10]
Assay: probe-labelled cysteine peptide fold change vs DMSO (competition) (log2 fold change); higher = less target engagement (more negative = stronger competition)
Settings: THP-1, incubation time: 4 h
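Also: competitive profiling in live THP-1 cells: cysteine peptides tagged with an iodoacetamide desthiobiotin (IA-DTB) probe, intensity after compound treatment relative to DMSO-treated cells.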

Chain of UniProt Q14566 (Q14566 whole entry, looked up): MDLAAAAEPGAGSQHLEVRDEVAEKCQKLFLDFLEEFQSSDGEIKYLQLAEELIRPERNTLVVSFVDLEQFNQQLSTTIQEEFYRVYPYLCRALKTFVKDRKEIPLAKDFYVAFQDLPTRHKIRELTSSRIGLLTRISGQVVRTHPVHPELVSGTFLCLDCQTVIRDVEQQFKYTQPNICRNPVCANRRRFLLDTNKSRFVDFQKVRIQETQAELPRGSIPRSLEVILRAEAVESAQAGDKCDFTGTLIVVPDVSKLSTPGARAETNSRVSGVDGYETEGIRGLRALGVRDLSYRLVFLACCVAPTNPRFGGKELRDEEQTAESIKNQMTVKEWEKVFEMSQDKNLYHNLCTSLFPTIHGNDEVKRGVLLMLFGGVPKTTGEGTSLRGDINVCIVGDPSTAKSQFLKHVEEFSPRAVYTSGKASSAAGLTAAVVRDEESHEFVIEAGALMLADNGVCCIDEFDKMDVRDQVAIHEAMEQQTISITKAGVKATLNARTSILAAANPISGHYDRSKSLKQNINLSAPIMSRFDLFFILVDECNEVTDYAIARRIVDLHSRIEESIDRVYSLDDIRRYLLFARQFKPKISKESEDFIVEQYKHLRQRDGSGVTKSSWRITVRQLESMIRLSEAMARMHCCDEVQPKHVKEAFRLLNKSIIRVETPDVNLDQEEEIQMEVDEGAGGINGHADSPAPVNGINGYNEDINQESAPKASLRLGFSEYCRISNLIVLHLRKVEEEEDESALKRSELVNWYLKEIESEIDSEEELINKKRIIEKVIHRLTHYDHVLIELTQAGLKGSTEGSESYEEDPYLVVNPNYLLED
Chain of UniProt Q9BQK8 (Q9BQK8 whole entry): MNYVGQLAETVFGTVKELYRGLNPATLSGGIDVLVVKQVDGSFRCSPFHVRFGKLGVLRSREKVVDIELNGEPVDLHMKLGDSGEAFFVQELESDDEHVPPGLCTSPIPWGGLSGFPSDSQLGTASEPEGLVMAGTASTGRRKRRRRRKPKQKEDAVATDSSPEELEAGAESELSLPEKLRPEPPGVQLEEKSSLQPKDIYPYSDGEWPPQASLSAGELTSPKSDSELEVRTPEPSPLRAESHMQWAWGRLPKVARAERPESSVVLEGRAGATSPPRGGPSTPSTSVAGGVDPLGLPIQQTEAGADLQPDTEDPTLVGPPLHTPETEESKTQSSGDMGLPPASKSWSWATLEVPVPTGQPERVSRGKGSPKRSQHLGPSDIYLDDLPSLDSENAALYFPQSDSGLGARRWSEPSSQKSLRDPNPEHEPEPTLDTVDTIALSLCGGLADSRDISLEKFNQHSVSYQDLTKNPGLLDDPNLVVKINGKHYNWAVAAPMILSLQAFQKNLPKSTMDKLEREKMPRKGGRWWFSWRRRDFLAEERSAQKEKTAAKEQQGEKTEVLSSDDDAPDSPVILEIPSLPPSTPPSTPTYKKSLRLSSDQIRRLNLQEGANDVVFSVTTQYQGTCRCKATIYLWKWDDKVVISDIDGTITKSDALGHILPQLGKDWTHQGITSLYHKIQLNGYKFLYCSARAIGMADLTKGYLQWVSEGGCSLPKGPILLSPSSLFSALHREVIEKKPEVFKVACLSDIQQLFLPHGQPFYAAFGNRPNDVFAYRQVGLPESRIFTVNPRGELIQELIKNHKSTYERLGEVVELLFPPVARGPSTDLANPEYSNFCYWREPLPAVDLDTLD
Chain of UniProt Q9UGP4 (Q9UGP4 whole entry, looked up): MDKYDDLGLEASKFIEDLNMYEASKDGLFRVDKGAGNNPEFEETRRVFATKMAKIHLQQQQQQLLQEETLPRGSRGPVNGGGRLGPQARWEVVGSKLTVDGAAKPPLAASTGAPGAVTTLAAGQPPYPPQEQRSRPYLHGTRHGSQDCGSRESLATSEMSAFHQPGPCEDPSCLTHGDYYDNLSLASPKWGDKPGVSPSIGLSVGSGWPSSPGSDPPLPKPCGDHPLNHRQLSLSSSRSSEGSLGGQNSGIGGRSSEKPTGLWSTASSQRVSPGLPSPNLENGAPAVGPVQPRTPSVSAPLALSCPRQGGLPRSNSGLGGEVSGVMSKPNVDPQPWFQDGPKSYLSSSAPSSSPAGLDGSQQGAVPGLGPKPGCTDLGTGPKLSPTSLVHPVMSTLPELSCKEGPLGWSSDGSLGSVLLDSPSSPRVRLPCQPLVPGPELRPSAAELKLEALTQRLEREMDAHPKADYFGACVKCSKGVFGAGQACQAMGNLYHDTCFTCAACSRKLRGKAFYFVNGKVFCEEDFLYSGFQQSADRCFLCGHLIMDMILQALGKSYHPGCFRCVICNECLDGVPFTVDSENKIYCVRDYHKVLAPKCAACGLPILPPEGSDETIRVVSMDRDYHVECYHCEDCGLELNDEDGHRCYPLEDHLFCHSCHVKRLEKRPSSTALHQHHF
Chain of UniProt Q8N1G4 (Q8N1G4 whole entry, looked up): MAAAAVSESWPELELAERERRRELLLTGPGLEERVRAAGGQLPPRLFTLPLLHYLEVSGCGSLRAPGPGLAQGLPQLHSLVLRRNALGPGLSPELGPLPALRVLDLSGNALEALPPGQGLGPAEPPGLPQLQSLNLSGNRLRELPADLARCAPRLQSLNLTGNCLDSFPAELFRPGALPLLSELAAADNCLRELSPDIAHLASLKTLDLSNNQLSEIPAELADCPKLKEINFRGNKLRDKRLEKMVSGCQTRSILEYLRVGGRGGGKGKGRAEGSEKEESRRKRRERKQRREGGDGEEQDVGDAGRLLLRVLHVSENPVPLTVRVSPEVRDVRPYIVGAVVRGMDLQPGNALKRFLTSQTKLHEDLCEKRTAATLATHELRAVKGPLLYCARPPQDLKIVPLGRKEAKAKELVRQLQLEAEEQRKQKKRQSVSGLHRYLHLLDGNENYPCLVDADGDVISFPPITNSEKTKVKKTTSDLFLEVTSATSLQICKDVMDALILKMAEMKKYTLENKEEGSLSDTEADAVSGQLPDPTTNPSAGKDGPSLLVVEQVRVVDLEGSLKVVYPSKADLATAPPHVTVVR
Chain of UniProt P36776 (P36776 whole entry, looked up): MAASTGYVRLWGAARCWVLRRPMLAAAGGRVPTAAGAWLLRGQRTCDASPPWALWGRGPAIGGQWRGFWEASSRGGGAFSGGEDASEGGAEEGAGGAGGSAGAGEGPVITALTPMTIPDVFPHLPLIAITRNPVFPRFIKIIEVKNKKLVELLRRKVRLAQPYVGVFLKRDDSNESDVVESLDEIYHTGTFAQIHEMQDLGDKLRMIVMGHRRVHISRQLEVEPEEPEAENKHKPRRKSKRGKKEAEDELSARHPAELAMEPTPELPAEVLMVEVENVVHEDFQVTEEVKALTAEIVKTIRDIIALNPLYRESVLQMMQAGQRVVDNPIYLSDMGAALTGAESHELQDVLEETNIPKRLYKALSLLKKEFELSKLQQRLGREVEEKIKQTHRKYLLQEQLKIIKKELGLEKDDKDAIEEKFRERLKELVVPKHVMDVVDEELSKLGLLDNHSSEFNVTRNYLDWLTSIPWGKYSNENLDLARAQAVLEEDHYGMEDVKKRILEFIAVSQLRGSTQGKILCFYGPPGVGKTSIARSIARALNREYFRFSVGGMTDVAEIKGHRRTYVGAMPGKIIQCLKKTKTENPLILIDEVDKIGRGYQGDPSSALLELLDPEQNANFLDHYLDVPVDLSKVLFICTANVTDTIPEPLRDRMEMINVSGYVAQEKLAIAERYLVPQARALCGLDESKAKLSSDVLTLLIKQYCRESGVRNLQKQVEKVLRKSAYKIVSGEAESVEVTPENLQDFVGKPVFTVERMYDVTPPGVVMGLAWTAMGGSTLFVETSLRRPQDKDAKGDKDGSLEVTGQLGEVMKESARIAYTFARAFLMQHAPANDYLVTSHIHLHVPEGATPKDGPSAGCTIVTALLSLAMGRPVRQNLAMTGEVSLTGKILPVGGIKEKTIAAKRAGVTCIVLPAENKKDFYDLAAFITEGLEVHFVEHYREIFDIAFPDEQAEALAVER
Chain of UniProt P56270 (P56270 whole entry, looked up): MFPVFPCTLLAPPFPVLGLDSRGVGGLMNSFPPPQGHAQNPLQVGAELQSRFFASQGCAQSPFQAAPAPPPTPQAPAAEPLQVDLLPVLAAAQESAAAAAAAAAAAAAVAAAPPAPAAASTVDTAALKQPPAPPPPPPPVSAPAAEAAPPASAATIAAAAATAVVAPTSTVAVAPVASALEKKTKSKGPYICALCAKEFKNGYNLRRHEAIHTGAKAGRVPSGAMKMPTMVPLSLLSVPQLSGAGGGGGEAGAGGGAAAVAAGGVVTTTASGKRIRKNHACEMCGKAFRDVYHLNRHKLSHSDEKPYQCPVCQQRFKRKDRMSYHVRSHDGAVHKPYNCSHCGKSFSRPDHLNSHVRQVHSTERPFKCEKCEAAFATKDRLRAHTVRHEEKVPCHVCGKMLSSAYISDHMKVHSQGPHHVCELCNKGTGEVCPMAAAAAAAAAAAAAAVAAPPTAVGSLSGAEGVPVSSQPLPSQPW
Chain of UniProt Q9Y217 (Q9Y217 whole entry, looked up): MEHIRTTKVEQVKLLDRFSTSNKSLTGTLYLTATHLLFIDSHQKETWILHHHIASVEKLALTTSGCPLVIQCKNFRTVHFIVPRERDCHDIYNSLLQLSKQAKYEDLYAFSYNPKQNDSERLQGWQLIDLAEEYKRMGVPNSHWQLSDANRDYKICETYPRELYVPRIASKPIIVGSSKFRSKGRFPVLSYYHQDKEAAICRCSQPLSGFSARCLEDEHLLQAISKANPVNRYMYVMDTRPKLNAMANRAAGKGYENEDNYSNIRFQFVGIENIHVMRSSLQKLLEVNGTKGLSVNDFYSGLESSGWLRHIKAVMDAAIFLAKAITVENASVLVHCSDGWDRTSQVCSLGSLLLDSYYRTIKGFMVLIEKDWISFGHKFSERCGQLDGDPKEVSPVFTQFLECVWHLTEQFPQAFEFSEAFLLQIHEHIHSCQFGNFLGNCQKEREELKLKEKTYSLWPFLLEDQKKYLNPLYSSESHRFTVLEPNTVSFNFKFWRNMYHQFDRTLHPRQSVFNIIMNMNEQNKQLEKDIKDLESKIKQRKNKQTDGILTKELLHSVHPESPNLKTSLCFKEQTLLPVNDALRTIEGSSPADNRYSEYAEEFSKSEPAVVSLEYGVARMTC

Target	probe-labelled cysteine peptide fold change (10 µM)	probe-labelled cysteine peptide fold change (50 µM)
MAPK9_P45984_222_GCVIFQGTDHIDQWNK (UniProt P45984)	-0.0703	0.0724
MSH6_P52701_687_SELALSALGGCVFYLK (UniProt P52701)	0.05	0.296
MCCC2_Q9HCC0_267_AATGEEVSAEDLGGADLHCR (UniProt Q9HCC0)	-0.421	-1.1
LRRC8A_Q8IWT6_768+776_GNRLECLPVELGECPLLK (UniProt Q8IWT6)	-0.106	-0.0226
LY75_O60449-2_1697_NQCTDHGADMISIHNEEENAFILDTLK (UniProt O60449)	-0.0829	0.022
MAZ_P56270_424_VHSQGPHHVCELCNK (UniProt P56270)	0.033	-0.236
MRI1_Q9BV20_168_VTVLTHCNTGALATAGYGTALGVIR (UniProt Q9BV20)	0.147	0.0771
MYCBP2_O75592_3392_MPCLYLQTLAR (UniProt O75592)	-0.0844	-0.345
MARS_P56192_309_QWNTLYLCGTDEYGTATETK (UniProt P56192)	-0.0161	0.0949
MYBBP1A_Q9BQG0_890_RYCHDLGER (UniProt Q9BQG0)	0.104	0.125
MATR3_P43243_230_CRDDSFFGETSHNYHK (UniProt P43243)	0.00308	-0.311
MGMT_P16455_145_GNPVPILIPCHR (UniProt P16455)	-1.04	-1.29
LIMD1_Q9UGP4_401_LSPTSLVHPVMSTLPELSCK (UniProt Q9UGP4)	-0.0884	-0.436
MYBBP1A_Q9BQG0_338_HYGEHVCTAK (UniProt Q9BQG0)	0.0441	0.083
MYCBP2_O75592_505_CLHACGISLFDLEK (UniProt O75592)	0.122	0.236
MADD_Q8WXG6_1489_LINMTYCPK (UniProt Q8WXG6)	-0.139	-1.56
MACF1_Q9UPN3_5309_DCDVQGLEHDMEEINAR (UniProt Q9UPN3)	0.0885	0.126
MTREX_P42285_430_KMVEEVFSNAIDCLSDEDK (UniProt P42285)	-0.306	-0.485
MTMR10_Q9NXD2_70_LICSNFK (UniProt Q9NXD2)	-0.125	-0.103
LRRK2_Q5S007_1187_FSCIPEAILNLPHLR (UniProt Q5S007)	-0.0375	-0.109
MYBL2_P10244_147_SCWTEEEDRIICEAHK (UniProt P10244)	0.166	-0.335

Target	probe-labelled cysteine peptide fold change (10 µM)	probe-labelled cysteine peptide fold change (50 µM)
LTA4H_P09960_8_PEIVDTCSLASPASVCR (UniProt P09960)	-0.129	-0.324
MCM3_P25205_119+123+126_TLTSCFLSCVVCVEGIVTK (UniProt P25205)	-0.0216	-1.13
MMADHC_Q9H3L0_261+262_HLGFSVDDLGCCK (UniProt Q9H3L0)	-0.412	-1.16
LUC7L3_O95232_40+43_YYLCGFCPAELFTNTR (UniProt O95232)	0.232	-0.733
LRRFIP1_Q32MZ4_456_CMVEVPQELETSTGHSLEK (UniProt Q32MZ4)	-0.167	-0.23
MEFV_O15553_375_KSPGSLSPQPLPQCK (UniProt O15553)	-0.229	-1.2
MITD1_Q8WV92_226_FSLGYCDFDLRPCHETTVDIFHK (UniProt Q8WV92)	0.0984	0.0591
MMADHC_Q9H3L0_261_HLGFSVDDLGCCK (UniProt Q9H3L0)	-0.3	-1.27
MFN1_Q8IWA4_513_LCSDFQEDIVFR (UniProt Q8IWA4)	-0.0991	0.451
MACF1_Q9UPN3_3109_EIACGAQSEPFPCMTPRPEGLHYQESDGK (UniProt Q9UPN3)	-0.348	-0.619
LPIN3_Q9BQK8_443_SLRDPNPEHEPEPTLDTVDTIALSLCGGLADSR (UniProt Q9BQK8)	-0.112	0.0613
MRC2_Q9UBG0_201_YDNQWFHGCTSTGR (UniProt Q9UBG0)	-2.14	-2.04
MPP1_Q00013_454_KLQEAFDQACSSPQWVPVSWVY (UniProt Q00013)	-0.0366	-0.104
LYSMD2_Q8IV50_106_LFTNDCIFLK (UniProt Q8IV50)	-0.192	-1.77
MDN1_Q9NU22_3195_ELLCQLLTSLHHFVGEGESK (UniProt Q9NU22)	-0.696	-1.2
MIS18A_Q9NYP9_85_AQLEEEAAAAEERPLVFLCSGCR (UniProt Q9NYP9)	0.00435	-0.0262
MDN1_Q9NU22_3985_KFEAVLSEPCR (UniProt Q9NU22)	-0.313	-0.0822
LRR1_Q96L50_5_LHCEVEVISR (UniProt Q96L50)	-0.12	0.0535
MRPL44_Q9H9J2_96_TAFVNSCYIK (UniProt Q9H9J2)	-0.0364	-0.21
MGAT2_Q10469_378_IFHAGDCGMHHK (UniProt Q10469)	-0.125	-0.149
LIMS3_P0CW19-2_136_YCEHDFQMLFAPCCHQCGEFIIGR<|>LIMS1_P48059_74_YCEHDFQMLFAPCCHQCGEFIIGR (UniProt P48059+P0CW19)	0.212	0.138

Target	probe-labelled cysteine peptide fold change (10 µM)	probe-labelled cysteine peptide fold change (50 µM)
LENG8_Q96PV6_584_SLCMVK (UniProt Q96PV6)	-0.193	-1.09
MTMR14_Q8NCE2_131_FVCPVILFK (UniProt Q8NCE2)	-0.00849	-0.0865
MAP1S_Q66K74_435+440_VLFPGCTPPACLLDGLVR (UniProt Q66K74)	-0.0708	-0.133
LRCH3_Q96II8_148_NQLSTLPVHLCNLPLK (UniProt Q96II8)	0.138	0.0632
MDN1_Q9NU22_2158_CLGEGGK (UniProt Q9NU22)	-0.171	-1.54
LIMK1_P53667_84_YGESCHGCSEQITK (UniProt P53667)	0.0187	-0.262
LRRC40_Q9H9A6_227_HLDCNSNLLETIPPELAGMESLELLYLRR (UniProt Q9H9A6)	-0.229	-0.459
LRRC47_Q8N1G4_367_LHEDLCEK (UniProt Q8N1G4)	-0.211	-0.0285
MTCH2_Q9Y6C9_49_QVCQLPGLFSYAQHIASIDGR (UniProt Q9Y6C9)	-0.0446	0.0916
MUT_P22033_560_CTVGEITDALK (UniProt P22033)	0.0307	0.0797
LYPLA1_O75608_144_LAGVTALSCWLPLR (UniProt O75608)	0.21	0.0595
METAP2_P50579_263_IIDCAFTVTFNPK (UniProt P50579)	0.171	0.0277
LONP1_P36776_909_AGVTCIVLPAENKK (UniProt P36776)	-0.00288	-0.138
MDN1_Q9NU22_3308_MDRLDNLTCHLLK (UniProt Q9NU22)	-0.00667	-0.264
MTMR6_Q9Y217_214_CLEDEHLLQAISK (UniProt Q9Y217)	-0.103	-0.217
MAP2K6_P52564_216_TIDAGCK (UniProt P52564)	-0.048	0.239
MCRS1_Q96EZ8_84_CSGSEPSSSEK (UniProt Q96EZ8)	-0.0254	-0.104
MED1_Q15648_135_VAHHGENPVSCPELVQQLR (UniProt Q15648)	-0.0375	-0.395
LSM2_Q9Y333_26_DVVVELKNDLSICGTLHSVDQYLNIK (UniProt Q9Y333)	0.0504	-0.543
MCCC2_Q9HCC0_267_AATGEEVSAEDLGGADLHCRK (UniProt Q9HCC0)	-0.591	-1.49
MRPS30_Q9NP92_393_NICWGTQSK (UniProt Q9NP92)	-0.226	-0.187

Target	probe-labelled cysteine peptide fold change (10 µM)	probe-labelled cysteine peptide fold change (50 µM)
MTRR_Q9UBK8_64_AIAEEICEQAVVHGFSADLHCISESDKYDLK (UniProt Q9UBK8)	-0.113	-0.379
MCM2_P49736_406_DAILLADLVDSCK (UniProt P49736)	-0.0605	0.3
MTHFD1_P11586_236_GEWIKPGAIVIDCGINYVPDDK (UniProt P11586)	0.183	0.298
MAPK9_P45984_177_TACTNFMMTPYVVTR (UniProt P45984)	-0.494	-1.64
MSI1_O43347_167_VCEIHFHEINNK<|>MSI2_Q96DH6_168_VCEIHFHEINNK (UniProt Q96DH6+O43347)	0.163	0.236
MMS19_Q96T76_750_ELLELSCCHSCPFSSTAAAK (UniProt Q96T76)	-0.103	-1.11
MYH9_P35579_988_KLEEEQIILEDQNCK (UniProt P35579)	-0.0561	-0.0225
MORC3_Q14149_671_NDAVILPSCVEAEAK (UniProt Q14149)	-0.296	-0.0456
MCU_Q8NE86_191_TLVQQLYTTLCIEQHQLNK (UniProt Q8NE86)	0.0411	-0.0406
MCM2_P49736_584_GVCLIDEFDK (UniProt P49736)	0.0289	0.142
MCMBP_Q9BTE3_249_VYEDWDCFK (UniProt Q9BTE3)	-0.042	-0.0294
M6PR_P20645_145_AVVMISCNR (UniProt P20645)	-0.268	-0.155
MCM5_P33992_355_AIACLLFGGSRK (UniProt P33992)	-0.159	-0.759
MGAT2_Q10469_386_KTCRPSTQSAQIESLLNNNK (UniProt Q10469)	-0.194	-0.657
MCM6_Q14566_158_THPVHPELVSGTFLCLDCQTVIRDVEQQFK (UniProt Q14566)	0.0358	-0.522
MBTD1_Q05BQ5_288_VSESMQYPFKPCMR (UniProt Q05BQ5)	0.00855	0.00392
LRP1_Q07954_3021_GGDPHSCK (UniProt Q07954)	-0.193	-0.308
MARS_P56192_389_CEHCAR (UniProt P56192)	-0.00939	-0.304
MCM5_P33992_221_CVDFQTLK (UniProt P33992)	0.05	-0.397
MRPL35_Q9NZE8_150_EFVFCNK (UniProt Q9NZE8)	-0.362	-0.257
